Results published in PubChem BioAssay (Tox21).
Inconclusive results are not listed. Values without a mark were called inactive. Active and inactive are the calls of the source. Calls come from the whole dose curve; as a rule, active = well fitted cell-killing curve with a large enough effect in the repeat runs; inconclusive = weak or mixed curves, or effect the other way; inactive = flat fitted curve, though single readings scatter.

Assay: qHTS assay to identify small molecule antagonists of the constitutive androstane receptor (CAR) signaling pathway - cell viability counter screen (AID 1224837); note: nearly all actives have a fitted effect of over 45% in size
Conditions: HepG2-CYP2B6-hCAR viability, CellTiter-Fluor, 23 h, co-treated with 50 nM CITCO; series mostly up to 92.4 µM
In short: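 HepG2-CYP2B6-hCAR cells, 2500/well, 4 hr pre-incubation; compound titration, 15 conc.; CITCO 50 nM final; 23 hr, 37 C/5% CO2; CellTiter-Fluor, fluorescence intensity.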
% is set by controls: 0 for no effect and ±100 for the full control effect.

Question: With CCOC(=O)COc1ccc2c(C)c(CCN(CC)CC)c(=O)oc2c1Cl as the molecule, how does the outcome read?
Answer: inactive

Question: With CCCCCCC(O)CO (configuration not stated) as the molecule, how does the outcome read?
Answer: inactive

Question: For NCC1CCC(C(=O)Oc2ccc(CCC(=O)O)cc2)CC1 (configuration not stated), which outcome is on record?
Answer: inactive

Question: With OCCC(F)(F)C(F)(F)C(F)(F)C(F)(F)C(F)(F)C(F)(F)F as the molecule, how does the outcome read?
Answer: inactive

Question: With CCOC(=O)CC(C(C)=O)C(C)=O as the molecule, how does the outcome read?
Answer: inactive

Question: With CCCCCCCCOCCC#N as the molecule, how does the outcome read?
Answer: inactive

Question: With CC(=O)OC/C=C(/C)CCC=C(C)C as the molecule, how does the outcome read?
Answer: inactive

Question: For CN(C)CCCN(C)C, which activity change, negative = cytotoxicity is on record?
Answer: 1.66% [at 8.39 µM]

Question: For CCCC(=O)C(CC)Sc1ccoc1C (configuration not stated), which outcome is on record?
Answer: inactive

Question: For CCCCCCCCCCCBr, which outcome is on record?
Answer: inactive

Question: For Clc1cc(Cl)c(Cl)c(Cl)c1Cl, which outcome is on record?
Answer: inactive

Question: Which outcome does the source give for CCCCN=C(N)N=C(N)N here?
Answer: inactive

Question: For COC(=O)c1c(C)cc(O)c(C)c1O, which outcome is on record?
Answer: inactive

Question: Which outcome does the source give for CC(C)(C)C(=O)CCc1ccc(Cl)cc1 here?
Answer: inactive

Question: Which outcome does the source give for Cc1ccccc1C#N here?
Answer: inactive

Question: Which outcome does the source give for CC(C)(C)c1ccc(N)cc1 here?
Answer: inactive

Question: With COc1cc(OC)cc(OC)c1 as the molecule, how does the outcome read?
Answer: inactive

Question: With Cc1ccc(Br)cc1 as the molecule, how does the outcome read?
Answer: inactive

Question: Which outcome does the source give for C=CCON/C(CCC)=C1\C(=O)CC(C)(C)C(C(=O)OC)=C1O here?
Answer: inactive

Question: Which outcome does the source give for C[C@@H]1CCC[C@H](C)N1CCCC(O)(c1ccccc1)c1ccccn1 (some centres not stated) here?
Answer: inactive

Question: With NNC(=O)OCc1ccccc1 as the molecule, how does the outcome read?
Answer: inactive

Question: Which outcome does the source give for CC(C)(C)c1ccc(C(=O)CCCCl)cc1 here?
Answer: inactive

Question: With C[C@@H](CN1CC(=O)NC(=O)C1)N1CC(=O)NC(=O)C1 as the molecule, how does the outcome read?
Answer: inactive

Question: Which outcome does the source give for CC(C)(O)CCCC1=CCC(C=O)CC1 (configuration not stated) here?
Answer: inactive

Question: With O=C(c1ccccc1)c1cccc(O)c1 as the molecule, how does the outcome read?
Answer: inactive

Question: For O=CN1CCCCC1, which outcome is on record?
Answer: inactive

Question: For CN1C(CCl)Nc2cc(Cl)c(S(N)(=O)=O)cc2S1(=O)=O (configuration not stated), which outcome is on record?
Answer: inactive
